Assay outcomes from PubChem.
KB-3-1 cytotox = qHTS assay for MDR1-selective chemotherapeutics: Primary screen using the parental adenocarcinoma cell KB-3-1; KB-3-1 viability, CellTiter-Glo ATP luminescence, 72 h; Potency, µM (titrated, usually from 46.1 µM), usual class: cytotoxic; 400,000 tested, 1.4% active; AID 1347075, 2019; further: nearly all actives have a fitted effect of over 60% in size
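Luminescent ATP read-out (CellTiter-Glo) measures survival of drug-naive KB-3-1 cells after 72 h compound exposure at 37 °C. Titration series was screened from lowest to highest concentration, with DMSO vehicle plates as background controls.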
KB-V1 MDR tox = qHTS assay for MDR1-selective chemotherapeutics: Primary screen using the drug-selected MDR subline cells KB-V1 | Potency, µM (series often up to 46.1 µM), actives largely listed as cytotoxic | 400,000 tested, 3.4% active | AID 1347076, 2019 | KB-V1 MDR cells viability, CellTiter-Glo, 72 h; further: nearly all actives have a fitted effect of over 60% in size
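qHTS viability screen in drug-selected KB-V1 MDR cells: 72 h compound treatment at 37 degrees C, ATP luminescence end point.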
HT1080 IDH1KD tx = qHTS for induction of synthetic lethality in tumor cells producing 2HG: qHTS for the HT-1080-IDH1KD cell line; HT-1080 IDH1 knockdown viability, ATP luminescence, 48 h; Potency, µM (highest dose often 46.1 µM), hits mostly cytotoxic; 360,000 tested, 2% active
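CellTiter-Glo luminescence after 48 h compound exposure at 37 degrees C of IDH1-knockdown HT-1080 cells in 5% FBS RPMI. %Activity scaled between DMSO wells and cell-free media wells, with curves fitted and assigned curve classes.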
TDP1 cell CPT = qHTS for Inhibitors of human tyrosyl-DNA phosphodiesterase 1 (TDP1): qHTS in cells in presence of CPT; chicken DT40 Tdp1-/-;hTDP1 cells + 20 nM CPT, ATP luminescence, 48 h; Potency, µM (highest dose often 46.2 µM), usual class: inhibitors; 420,000 tested, 12% active; AID 686979, 2013; further: nearly all actives have a fitted effect of over 55% in size
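Cell growth measured by CellTiter-Glo luminescence after a minimum 48 h, 37 C compound exposure with 20 nM CPT in Tdp1-knockout DT40 cells stably expressing hTDP1, seeded 400/well; qHTS titration format.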
TDP1 cell noCPT = qHTS for Inhibitors of human tyrosyl-DNA phosphodiesterase 1 (TDP1): qHTS in cells in absence of CPT | Potency, µM (top dose mostly 46.2 µM), most hits filed as inhibitors | AID 686978, 2013 | 420,000 tested, 15% active | DT40 Tdp1-/- hTDP1 cells, no CPT, ATP luminescence, 48 h; further: nearly all actives have a fitted effect of over 55% in size
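Chicken DT40 Tdp1-/- cells stably complemented with human TDP1 were seeded at 400 cells/well with DMSO in place of 20 nM camptothecin. After compound pinning, cells grew at least 48 hr at 37 °C; viability read by CellTiter-Glo luminescence.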
HT1080-NT tox = qHTS for induction of synthetic lethality in tumor cells producing 2HG: qHTS for the HT-1080-NT fibrosarcoma cell line. 360,000 tested, 1.6% active. HT-1080-NT fibrosarcoma viability, CellTiter-Glo ATP luminescence, 48 h. Potency, µM (doses to about 46.1 µM), actives largely listed as cytotoxic;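 further: NT is the 2HG producing partner of a matched IDH1 knockdown line; nearly all actives have a fitted effect of over 55% in size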
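Compounds were tested in concentration-response format on HT-1080-NT cells for 48 hours at 37 degrees C. Cell viability came from CellTiter-Glo luminescence; curves were classified by r2, response magnitude and activity.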
Numbers stand for hits; i = inactive; ? = inconclusive; nt = not tested or not shown; [ ] = dose if it differs, or a comment. An excerpt weighted towards active compounds, which were near 19% of everything screened. The call rests on the fitted dose curve; in most records, active means well fitted curve in the direction sought with a large enough effect; inconclusive means small, poorly fitted or top-dose-only effect, or another doubt; inactive means no such curve, though single readings can be large; an effect the other way counts as inactive or inconclusive.

SMILES | KB-3-1 cytotox | KB-V1 MDR tox | HT1080 IDH1KD tx | TDP1 cell CPT | TDP1 cell noCPT | HT1080-NT tox
Cc1nc(SCc2nc3ccc(C(F)(F)F)cc3[nH]2)c2oc3ccccc3c2n1 | 16µM | i | nt | nt | nt | nt
C=CCN(c1ccccc1)S(=O)(=O)c1cccc(C(=O)N2CC(C)CC(C)C2)c1 (configuration not stated) | ? | 7.31µM | ? | 9.2µM | 3.66µM | i
Cc1ccc(/C=C2\SC(=S)N(/N=C/c3cc([N+](=O)[O-])ccc3O)C2=O)o1 | i | i | i | ? | ? | i
CCC(c1nnnn1-c1c(C)cccc1C)N1CCN(c2ccc(C(F)(F)F)cc2[N+](=O)[O-])CC1 (configuration not stated) | i | i | i | ? | i | 29.1µM
O=C(NCC(c1cccs1)N1CCOCC1)c1ccc(Cl)nc1 (configuration not stated) | ? | ? | ? | i | i | ?
COc1ccc(CNCC(O)(c2ccc(Cl)cc2)c2ccc(Cl)cc2)cc1 | ? | ? | ? | 14.6µM | 18.4µM | ?
CCc1ccc(C(=O)c2cn(CC(=O)Nc3cc(OC)cc(OC)c3)c3ccc(CC)cc3c2=O)cc1 | i | i | nt | i | ? | nt
COc1ccc2nc(N(Cc3cccnc3)C(=O)c3ccco3)sc2c1 | nt | nt | nt | i | i | nt
C=CCNc1nc2ccccc2c(=O)[nH]1 | i | i | i | ? | 21µM | i
CN1CCN(CC(=O)Nc2cc(N(C)C)nc3ccccc23)CC1 | i | i | i | i | i | ?
CCOc1ccc2ncc3c(-c4ccc(C)cc4)nn(-c4cccc(F)c4)c3c2c1 | i | i | nt | i | i | nt
CCOc1ccc(-n2c(SCC(=O)Nc3ccc(Br)cc3)nc3n[nH]c(C)c3c2=N)cc1 | i | i | 16µM | 13µM | 7.3µM | 15µM
CC(=O)C(=Cc1cccc(C#N)c1)C(=O)c1ccccc1 | ? | ? | ? | 16µM | 16µM | ?
Cc1ccc(-c2noc(CN(C(=O)Cc3ccccc3)C(C)C)n2)cc1 | i | 23µM | i | ? | ? | i
N#C/C(=C(/O)COC(=O)CCC1CCCCC1)c1nc2ccccc2[nH]1 | ? | i | i | 5.2µM | 4.1µM | i
CCOC(=O)Cc1nc2ccccc2[nH]1 | i | i | i | i | i | i
O=C(COc1ccccc1-c1ccccc1)N/N=C/c1cccnc1 | ? | ? | ? | 15µM | 13µM | ?
COc1ccc(NC2=NC(=S)N(c3ccccc3C)C23CCCCC3)cc1 | i | i | i | 23µM | 26µM | i
Cc1c(Br)c([N+](=O)[O-])nn1C(C)C(=O)N1CCCc2ccccc21 (configuration not stated) | i | ? | i | ? | 16.4µM | i
CCCN(CCC)C(=O)C1CCN(c2cc(C)nc3c(-c4ccc(Cl)cc4)c(C)nn23)CC1 | i | i | nt | i | ? | nt
CCCCNC(=O)c1nc(-c2cc3ccccc3[nH]2)oc1-c1ccccc1 | i | 8.2µM | i | ? | 16µM | i
Cc1ccc(N2C(=O)CSC23C(=O)N(CC(=O)NC2CCCCC2)c2ccccc23)cc1C (configuration not stated) | i | i | nt | i | ? | nt
O=C(CN1C(=O)C(=O)N(Cc2ccccc2)C1=O)Nc1cc(Cl)cc(Cl)c1 | 23.1µM | ? | ? | ? | ? | 23.1µM
CCOC(=O)Cn1nc(/C=C/c2ccc(C(C)C)cc2)ccc1=O | ? | i | i | 15µM | ? | i
O=C(CSCc1cccc(CSCC(=O)Nc2ccc3ccccc3c2)n1)Nc1ccc2ccccc2c1 | ? | 23.1µM | i | ? | 14.6µM | i
SMILES | KB-3-1 cytotox | KB-V1 MDR tox | HT1080 IDH1KD tx | TDP1 cell CPT | TDP1 cell noCPT | HT1080-NT tox
CCOC(=O)c1c(C)n(C)c2c1cc(OC(C)=O)c1ccccc12 | i | i | i | i | ? | ?
Cc1nn2c(=O)cc(COC(=O)c3cccc(NC(=O)c4ccc(C(C)(C)C)cc4)c3)nc2s1 | nt | nt | nt | i | i | nt
COC(=O)C1=CN(c2ccc(N3CCOCC3)cc2)C(N)=C(C#N)C1c1cccc(OC)c1OC (configuration not stated) | i | i | i | i | ? | i
CCOc1ccc(S(=O)(=O)N2CCCCC2)cc1NC(=O)Cc1cccs1 | i | 23µM | i | ? | 18µM | i
COc1ccc(/C=C\C(=O)O[C@@H]2C(O)C(O[C@@H]3OC(C)[C@H](O[C@@H]4OCC(O[C@H]5O[C@H](CO)[C@@H](O)C(O)C5O)C(O)C4O)C(O)C3O)[C@H](OC(=O)[C@]34CCC(C)(C)C[C@@H]3C3=CCC5[C@@]6(C)CC(O)C(O[C@@H]7OC(CO)C(O)[C@H](O)[C@H]7O)[C@@](C)(C(=O)O)C6CC[C@@]5(C)[C@]3(CO)CC4)O[C@H]2C)cc1 (some centres not stated) | i | i | 21µM | 3.7µM | 5.2µM | ?
Cc1ccc(Cc2c(-c3ccccc3)nc3cc(C)ccn23)cc1 | i | i | i | 16.4µM | 18.4µM | i
Cc1cccc(NC(=O)c2ccc(CNS(=O)(=O)c3ccc4c(c3)C(C)(C)C(=O)N4C)cc2)c1 | nt | nt | nt | 21µM | 12µM | nt
OC[C@@H]1CN(Cc2cccs2)C[C@H](n2cnc3c(NCc4ccc(F)cc4)ncnc32)O1 | i | i | i | ? | i | i
Cc1cc(C)c2c(n1)sc1c(=O)n(-c3cc(Cl)ccc3C)nnc12 | nt | nt | nt | i | ? | nt
CCO[C@@H]1OC(C(=O)Nc2ccccc2)=C[C@H](c2ccc(C(F)(F)F)cc2)[C@H]1CCCO | ? | i | i | ? | ? | i
CCOC(=O)c1cc2c(=O)n3ccccc3nc2n(CCOC)c1=NC(=O)c1cc2ccccc2o1 | ? | ? | nt | i | i | nt
O=C(Cc1cccs1)NC1CC(=O)N(c2ccccc2)C1 (configuration not stated) | nt | nt | nt | i | i | nt
O=C(CSc1nc2ccccc2c(=O)n1-c1ccc(F)cc1)Nc1ccc(Cl)c(S(=O)(=O)N2CCOCC2)c1 | i | i | i | ? | 16.4µM | i
CC1=C(c2ccc(C)c(C)c2)S(=O)(=O)N=C1N1CCC(C(=O)NCCc2ccco2)CC1 | i | i | nt | ? | ? | nt
CC(C)OC(=O)c1cccnc1SCC(=O)Nc1ccc(C(F)(F)F)cc1Cl | nt | nt | nt | i | i | nt
COc1cc(NC(=O)c2cccs2)ccc1NC(=O)c1cc2ccccc2o1 | i | i | i | ? | 11.6µM | i
Cn1c(SCc2ccccc2)nc2c1c(=O)[nH]c(=O)n2C | i | i | i | i | i | i
O=C1NC[C@H](CCCCN2C[C@H](Cc3ccc(O)cc3)N(CCc3ccc(O)cc3)C(=O)C2=O)N(CC2CCCCC2)C1=O | i | ? | ? | i | i | i
Cc1nc2sc(C(=O)Nc3ccc(F)cc3)c(N)c2c(-c2ccc(Br)cc2)c1C(=O)Nc1ccc(Cl)cc1 | i | ? | nt | ? | ? | nt
COc1cccc(/C=N/Nc2nnc(C)n2N)c1O | i | i | 21µM | ? | 21µM | ?
COc1ccc(-c2cc3ccc(O)c(CN4CCCC4)c3oc2=O)cc1 | nt | nt | nt | i | i | nt
COc1ccc(N2CCN(C(=O)c3ccc(N(C)S(=O)(=O)c4ccc(C)cc4)cc3)CC2)cc1 | i | ? | i | 16.4µM | 16.4µM | i
